Reference: PubChem BioAssay (Tox21)
“And” between values parts separate entries of the source, which are not always exact repeats. Equal values may be shown once. Records with an inconclusive call do not appear. Entries that show only a call come without a potency. The source holds several records for some structures; these can differ, active in one and inactive in another. The source made the active and inactive calls. Unless noted, calls follow the shape of the dose curve; as a rule, active = well fitted curve in the direction sought with a large enough effect in the repeat runs; inconclusive = weak or mixed curves; inactive = no such curve, though single readings can be large; an effect the other way counts as inactive or inconclusive.

How the values were obtained:
[1] = biological target: Estrogen receptor (Homo sapiens) (UniProt P03372); assay: qHTS assay to identify small molecule antagonists of the estrogen receptor alpha (ER-alpha) signaling pathway using the BG1 cell line in the presence of 0.1 nM 17-beta-estradiol (AID 1259244); also: nearly all actives have a fitted effect of over 50% in size; also: potency is read from the fitted curve at half-maximal effect
Outline: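 VM7Luc4E2 cells (endogenous full-length ER-alpha, stable 4xERE-luciferase) were grown 5 days in phenol red-free medium with charcoal-stripped FBS, then exposed 22 h at 37C to compounds plus 0.1 nM (final) 17beta-estradiol; ONE-Glo luminescence read-out.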

[2] = qHTS assay to identify small molecule HDAC inhibitors (AID 1259364); also: nearly all actives have a fitted effect of over 45% in size; also: potency is read from the fitted curve at half-maximal effect
Outline: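 Wild-type HCT-116 cells were plated overnight, exposed to compounds for 2 h at 37 °C, then given HDAC-Glo class I/II luminogenic reagent for 30 min at room temperature before luminescence was read.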

[3] = qHTS assay to identify small molecule HDAC inhibitors - cell viability counter screen (AID 1259365); also: series mostly up to about 92 µM; nearly all actives have a fitted effect of over 50% in size
Outline: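 Cytotoxicity was gauged in wild-type HCT-116 cells after a brief 2hr treatment with DMSO-dissolved compounds at 37C and 5% CO2, using CellTiter-Glo luminescence developed for 30min at room temperature.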

[4] = qHTS assay to identify small molecule antagonists of the sonic hedgehog signaling (Shh) pathway - cell viability counter screen (AID 1259367); also: nearly all actives have a fitted effect of over 55% in size; also: potency is read from the fitted curve at half-maximal effect
Outline: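 NIH/3T3-derived Gli1-Luc reporter cells (2,000 per well) rested 4 hr at 37 C, then received DMSO compounds plus conditioned medium. After 23 hr of treatment, CellTiter-Fluor was added for 1 hr at 37C and fluorescence read.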

[5] = qHTS assay to identify small molecule agonists of the sonic hedgehog signaling (Shh) pathway (AID 1259368; calls by dose curve; also: series mostly up to about 92 µM; nearly all actives have a fitted effect of over 15% in size)
Outline: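 NIH/3T3-derived 3T3Gli1-Luc cells carrying a stably integrated Gli1 response element–firefly luciferase reporter were plated, left 4 hr at 37 C, then given compounds in DMSO for 24 hr. Luminescence was read 30 min after adding luciferase reagent.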

[6] = biological target: Estrogen receptor beta (Homo sapiens) (UniProt Q92731); assay: qHTS assay to identify small molecule agonists of the estrogen receptor beta (ER-beta) signaling pathway (AID 1259377; active = well fitted activation curve with a large enough effect in the signal ratio in the repeat runs, not every such curve was filed as active; the % refers to the signal ratio)
Outline: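 Measured by fluorescence intensity from a B/G FRET beta-lactamase substrate (2 h, room temperature) in ER-beta-UAS-bla HEK293T cells treated with DMSO-dissolved compounds for 16 hr at 37C and 5% CO2.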

[7] = qHTS assay to identify small molecule agonists of the androgen receptor (AR) signaling pathway in the presence of an antagonist - cell viability counter screen (AID 1259379); also: nearly all actives have a fitted effect of over 25% in size; also: potency is read from the fitted curve at half-maximal effect
Outline: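 MDA-kb2 human breast carcinoma cells (stable MMTV-luciferase, AR/GR responsive) were seeded 3,000 cells/well, pre-incubated 5 hr at 37C without CO2, then given 3.0uM nilutamide and compounds at 15 concentrations for 16 hr. Viability was read by CellTiter-Fluor fluorescence.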

[8] = qHTS assay to identify small molecule agonists of the estrogen receptor beta (ER-beta) signaling pathway - cell viability counter screen (AID 1259380); also: nearly all actives have a fitted effect of over 30% in size; also: potency is read from the fitted curve at half-maximal effect
Outline: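 ER-beta-UAS-bla HEK293T cells in medium with 2% charcoal-stripped FBS were preincubated 6 hr at 37C, dosed with compound in DMSO for 16 hr, then after the bla read, CellTiter-Glo was added for 30 min at room temperature; luminescence recorded.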

[9] = qHTS assay to identify small molecule antagonists of the estrogen receptor beta (ER-beta) signaling pathway - cell viability counter screen (AID 1259382); also: series mostly up to about 92 µM; nearly all actives have a fitted effect of over 55% in size
Outline: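 ER-beta-UAS-bla HEK293T cells (2,000/well, 2% charcoal-stripped FBS) were pre-incubated 6 hr at 37C, then given compound plus 1nM final 17-beta-estradiol for 16 hr. Viability was read in the same wells by CellTiter-Glo luminescence after 30 min at room temperature.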

[10] = biological target: Estrogen receptor (Homo sapiens) (UniProt P03372); assay: qHTS assay to identify small molecule agonists of the estrogen receptor alpha (ER-alpha) signaling pathway in the presence of an antagonist (AID 1259383; calls by dose curve; also: nearly all actives have a fitted effect of over 15% in size; also: potency is read from the fitted curve at half-maximal effect; as to activation: top concentration of the series differs between compounds)
Outline: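 VM7Luc4E2 cells (endogenous full-length ER-alpha, 4×ERE-luciferase) were precultured 5 days in phenol red-free medium with 10% charcoal-stripped FBS, given 10.0nM ICI-182,780 (final), then treated with compounds at 15 concentrations for 22hr at 37C; luminescence read with ONE-Glo.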

[11] = qHTS assay to identify small molecule agonists or antagonists of the thyroid stimulating hormone receptor (TSHR) signaling pathway - wild type cell line counter screen (AID 1259384; calls by dose curve)
Outline: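 Wild-type HEK293 cells were plated 18 h at 37 C/5% CO2, pin-dosed with compound plus Ro20-1724 medium, held 30 min at room temperature, then given cAMP-d2 and anti-cAMP-cryptate; fluorescence was read after 1 h. Fifteen concentrations, triplicate.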

[12] = biological target: Thyrotropin receptor (Homo sapiens) (UniProt P16473); assay: qHTS assay to identify small molecule antagonists of the thyroid stimulating hormone receptor (TSHR) signaling pathway (AID 1259385; calls by dose curve; also: nearly all actives have a fitted effect of over 20% in size)
Outline: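 TSHR-HEK293 cells were plated and held 18 h at 37C/5% CO2, then given compound plus Ro20-1724 and stimulated with TSH at 1.5 ng/mL final. After 30 min at room temperature, cAMP was detected with cAMP-d2/anti-cAMP-cryptate (1 h) by fluorescence.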

[13] = qHTS assay to identify small molecule antagonists of the androgen receptor (AR) signaling pathway using the MDA cell line in the presence of 0.5 nM R1881 - cell viability counter screen (AID 1259242); also: nearly all actives have a fitted effect of over 45% in size; also: potency is read from the fitted curve at half-maximal effect
Outline: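 MDA-kb2 cells (human breast carcinoma, stably carrying MMTV-luciferase reporter) were exposed to compounds with 0.5 nM R1881 (final) for 16 hr at 37C, 0% CO2; viability then read as live-cell protease fluorescence (CellTiter-Fluor, 30 min) in the same wells.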

[14] = qHTS assay to identify small molecule agonists of the sonic hedgehog signaling (Shh) pathway - cell viability counter screen (AID 1259366); also: nearly all actives have a fitted effect of over 50% in size; also: potency is read from the fitted curve at half-maximal effect
Outline: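 Stable Gli1-Luc NIH/3T3 clone, 2,000 cells/well. Compound exposure 24hr at 37C. Read-out: CellTiter-Fluor fluorescence.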

[15] = qHTS assay to identify small molecule antagonists of the sonic hedgehog signaling (Shh) pathway (AID 1259369; calls by dose curve; also: nearly all actives have a fitted effect of over 45% in size; also: potency is read from the fitted curve at half-maximal effect)
Outline: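 NIH/3T3-derived 3T3Gli1-Luc cells with stably integrated Gli1-Luc reporter were preincubated 4hr at 37 C, then given compounds in DMSO plus Shh conditioned medium and incubated 24hr. Firefly luciferase luminescence read after 30min reagent at room temperature.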

[16] = qHTS assay to identify small molecule phospholipidosis (PLD) inducers (AID 1259344; active = well fitted curve in the direction sought with a large enough effect; an effect the other way counts as inactive or inconclusive)
Outline: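 HepG2 cells on collagen I, attached 4 h at 37 C, were co-treated with compound and LipidTOX Red dye for 24 h at 37 C, then fixed with paraformaldehyde plus Hoechst 33342 and imaged by high-content microscopy for phospholipid accumulation.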

[17] = biological target: Estrogen receptor beta (Homo sapiens) (UniProt Q92731); assay: qHTS assay to identify small molecule antagonists of the estrogen receptor beta (ER-beta) signaling pathway (AID 1259378; active = well fitted inhibition curve with a large enough effect in the signal ratio in the repeat runs, not every such curve was filed as active; the % refers to the signal ratio)
Outline: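 ER-beta-UAS-bla HEK293T (GripTite) cells in 2% charcoal-stripped FBS medium were preincubated 6 hr at 37C, dosed with compound, then stimulated with 1 nM E2 (final) for 16 hr; beta-lactamase reporter read by B/G FRET fluorescence after 2 hr substrate loading.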

[18] = biological target: Androgen receptor (Homo sapiens) (UniProt P10275); assay: qHTS assay to identify small molecule agonists of the androgen receptor (AR) signaling pathway in the presence of an antagonist (AID 1259381; calls by dose curve; also: nearly all actives have a fitted effect of over 15% in size)
Outline: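 MDA-kb2 human breast carcinoma cells carrying an MMTV-luciferase reporter (AR- and GR-responsive) were treated with compounds at 15 concentrations plus 3.0uM final nilutamide for 16hr at 37C without CO2; luminescence was read after ONE-Glo addition.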

[19] = biological target: Androgen receptor (Homo sapiens) (UniProt P10275); assay: qHTS assay to identify small molecule antagonists of the androgen receptor (AR) signaling pathway using the MDA cell line in the presence of 0.5 nM R1881 (AID 1259243); also: nearly all actives have a fitted effect of over 50% in size
Outline: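 MDA-kb2 human breast carcinoma cells carrying an MMTV-luciferase reporter (AR- and GR-responsive) were plated, rested 5 hr at 37C, dosed with compounds, then stimulated with 0.5 nM R1881 (final) for 16 hr; luminescence was read after ONE-Glo.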

Androgen receptor (Homo sapiens), sequence (P10275 whole entry, looked up): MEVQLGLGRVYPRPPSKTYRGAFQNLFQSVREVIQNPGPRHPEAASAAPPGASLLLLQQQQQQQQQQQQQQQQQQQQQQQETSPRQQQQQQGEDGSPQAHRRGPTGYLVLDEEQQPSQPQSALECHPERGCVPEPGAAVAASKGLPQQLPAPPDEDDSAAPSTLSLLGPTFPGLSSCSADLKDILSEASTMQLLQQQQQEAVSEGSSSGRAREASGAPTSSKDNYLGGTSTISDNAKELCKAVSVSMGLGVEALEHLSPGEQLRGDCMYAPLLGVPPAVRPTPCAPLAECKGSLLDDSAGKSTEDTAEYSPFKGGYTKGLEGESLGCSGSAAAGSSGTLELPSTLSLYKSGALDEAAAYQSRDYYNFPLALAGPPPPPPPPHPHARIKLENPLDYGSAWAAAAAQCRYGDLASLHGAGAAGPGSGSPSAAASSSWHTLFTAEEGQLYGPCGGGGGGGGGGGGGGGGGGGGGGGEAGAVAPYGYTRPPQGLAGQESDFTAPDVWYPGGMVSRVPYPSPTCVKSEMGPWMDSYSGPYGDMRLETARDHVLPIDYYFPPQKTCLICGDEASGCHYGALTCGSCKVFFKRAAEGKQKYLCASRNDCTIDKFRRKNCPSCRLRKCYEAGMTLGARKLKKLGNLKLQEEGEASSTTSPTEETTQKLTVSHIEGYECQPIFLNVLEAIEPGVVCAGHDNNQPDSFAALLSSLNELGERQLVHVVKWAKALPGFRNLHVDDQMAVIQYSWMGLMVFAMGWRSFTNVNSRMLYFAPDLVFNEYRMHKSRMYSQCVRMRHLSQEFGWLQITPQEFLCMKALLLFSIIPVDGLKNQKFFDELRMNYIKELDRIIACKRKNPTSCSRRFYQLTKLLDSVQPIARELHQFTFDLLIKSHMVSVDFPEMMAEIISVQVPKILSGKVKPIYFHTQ
Estrogen receptor beta (Homo sapiens), sequence (Q92731 whole entry, looked up): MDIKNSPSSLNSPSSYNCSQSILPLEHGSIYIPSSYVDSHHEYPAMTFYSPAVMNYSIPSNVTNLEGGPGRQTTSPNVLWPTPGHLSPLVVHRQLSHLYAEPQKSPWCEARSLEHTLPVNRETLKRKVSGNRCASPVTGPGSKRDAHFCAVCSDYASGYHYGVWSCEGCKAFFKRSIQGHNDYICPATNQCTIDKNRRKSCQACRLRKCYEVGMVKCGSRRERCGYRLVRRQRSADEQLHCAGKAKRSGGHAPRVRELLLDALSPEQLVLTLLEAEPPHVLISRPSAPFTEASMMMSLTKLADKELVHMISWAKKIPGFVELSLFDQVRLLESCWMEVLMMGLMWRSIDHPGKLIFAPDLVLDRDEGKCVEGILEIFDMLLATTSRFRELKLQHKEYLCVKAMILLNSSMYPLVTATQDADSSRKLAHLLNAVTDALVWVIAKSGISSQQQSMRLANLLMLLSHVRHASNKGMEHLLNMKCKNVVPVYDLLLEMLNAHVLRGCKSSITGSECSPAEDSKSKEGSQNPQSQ
Estrogen receptor (Homo sapiens), sequence (P03372 whole entry, looked up): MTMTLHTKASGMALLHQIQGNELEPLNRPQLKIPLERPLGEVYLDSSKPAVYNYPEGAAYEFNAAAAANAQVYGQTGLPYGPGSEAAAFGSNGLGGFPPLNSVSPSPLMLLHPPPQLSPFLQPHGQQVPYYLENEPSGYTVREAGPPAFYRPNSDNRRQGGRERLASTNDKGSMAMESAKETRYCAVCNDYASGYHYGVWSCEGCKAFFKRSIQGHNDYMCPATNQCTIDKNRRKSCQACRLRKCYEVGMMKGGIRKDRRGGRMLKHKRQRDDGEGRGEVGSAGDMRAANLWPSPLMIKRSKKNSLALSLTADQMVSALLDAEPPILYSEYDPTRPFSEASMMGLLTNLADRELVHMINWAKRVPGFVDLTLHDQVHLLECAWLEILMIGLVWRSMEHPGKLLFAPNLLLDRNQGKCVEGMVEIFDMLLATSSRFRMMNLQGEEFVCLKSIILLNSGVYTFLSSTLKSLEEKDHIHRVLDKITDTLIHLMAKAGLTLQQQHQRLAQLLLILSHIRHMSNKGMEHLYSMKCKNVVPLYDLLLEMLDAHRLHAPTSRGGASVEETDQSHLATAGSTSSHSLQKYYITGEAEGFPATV
Thyrotropin receptor (Homo sapiens), sequence (P16473 whole entry, looked up): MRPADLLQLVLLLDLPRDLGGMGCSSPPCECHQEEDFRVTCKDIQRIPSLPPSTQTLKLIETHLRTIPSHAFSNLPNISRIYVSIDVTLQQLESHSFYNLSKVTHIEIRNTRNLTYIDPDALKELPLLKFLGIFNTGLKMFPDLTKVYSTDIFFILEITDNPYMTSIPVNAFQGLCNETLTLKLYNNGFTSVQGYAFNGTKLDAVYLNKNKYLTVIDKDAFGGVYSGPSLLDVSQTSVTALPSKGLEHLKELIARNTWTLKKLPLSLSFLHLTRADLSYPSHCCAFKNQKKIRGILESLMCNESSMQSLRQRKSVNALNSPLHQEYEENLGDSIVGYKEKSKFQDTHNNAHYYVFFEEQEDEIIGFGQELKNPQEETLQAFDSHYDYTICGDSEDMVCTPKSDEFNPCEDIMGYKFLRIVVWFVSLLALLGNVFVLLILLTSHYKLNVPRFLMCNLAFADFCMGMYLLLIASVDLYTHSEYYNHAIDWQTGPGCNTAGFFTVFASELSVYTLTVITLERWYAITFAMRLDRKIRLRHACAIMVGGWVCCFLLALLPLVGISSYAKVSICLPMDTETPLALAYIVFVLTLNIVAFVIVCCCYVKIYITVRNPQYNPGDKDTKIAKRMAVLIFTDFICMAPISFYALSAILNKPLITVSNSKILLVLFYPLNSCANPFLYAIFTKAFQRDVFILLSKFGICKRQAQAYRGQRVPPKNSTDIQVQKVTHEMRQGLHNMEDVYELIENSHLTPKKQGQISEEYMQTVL

Structure (SMILES)	Potency [1]	Potency [2]	Potency [3]	Potency [4]	Potency [5]	Potency [6]	Potency [7]	Potency [8]	Potency [9]	Potency [10]	outcome [11]	Potency [12]	Potency [13]	Potency [14]	Potency [15]	outcome [16]	Potency [17]	Potency [18]	Potency [19]
O=C(CCl)CCl	inactive	inactive	inactive	inactive	inactive	inactive	63.4 µM (active) and 48.6 µM (active)	inactive	inactive	inactive	inactive	inactive	–	–	–	–	–	–	–
CC(C)c1ccc(NC(=O)N(C)C)cc1	inactive	24.3 µM (active)	inactive	inactive	inactive	inactive	inactive	inactive	inactive	inactive	–	inactive	inactive	inactive	inactive	–	–	–	–
C=CCN1C[C@H](C)N([C@H](c2ccc(C(=O)N(CC)CC)cc2)c2cccc(OC)c2)C[C@H]1C	inactive	inactive	inactive	inactive	inactive	inactive	inactive	inactive	inactive	inactive	inactive	inactive	inactive	inactive	inactive	inactive	inactive	–	–
CCCCNC(=O)OCC#CI	12.1 µM (active) and 48.6 µM (active)	inactive	inactive	54.2 µM (active) and 61.1 µM (active)	inactive	inactive	60.8 µM (active) and 68.6 µM (active)	60.8 µM (active) and inactive	inactive	inactive	–	inactive	60.8 µM (active)	60.8 µM (active) and 30.6 µM (active)	2.16 µM (active) and 7.7 µM (active)	–	–	–	–
COc1ccccc1N1CCNCC1	–	inactive	inactive	inactive	inactive	inactive	inactive	inactive	inactive	–	inactive	inactive	inactive	–	–	inactive	inactive	–	–
CN[C@@H](C)[C@H](O)c1ccccc1	inactive	inactive	inactive	inactive	inactive	inactive	inactive	inactive	inactive	inactive	inactive	inactive	inactive	inactive	–	inactive	inactive	–	–
COc1ccc(C(=O)c2c(C)n(CCN3CCOCC3)c3ccccc23)cc1	–	inactive	inactive	–	inactive	inactive	inactive	inactive	inactive	–	–	–	inactive	–	–	inactive	inactive	–	–
COC(=O)C1(O)c2ccccc2-c2ccccc21	inactive	inactive	inactive	inactive	inactive	inactive	inactive	inactive	inactive	inactive	inactive	inactive	inactive	inactive	inactive	–	–	inactive	–
CCCC1CCCCN1 (stereo unspecified)	inactive	inactive	inactive	inactive	inactive	–	inactive	inactive	inactive	inactive	inactive	inactive	inactive	inactive	inactive	inactive	–	–	–
Clc1ccccc1	inactive	inactive	inactive	26.9 µM (active)	inactive	–	inactive	inactive	inactive	inactive	inactive	–	inactive	–	479 nM (active)	–	–	–	–
CCC(C)Cl (stereo unspecified)	inactive	inactive	inactive	inactive	inactive	inactive	inactive	inactive	inactive	inactive	inactive	inactive	inactive	inactive	inactive	–	inactive	–	–
NC(=S)c1c(Cl)cccc1Cl	inactive	inactive	inactive	inactive	inactive	inactive	inactive	inactive	inactive	inactive	inactive	inactive	inactive	inactive	–	–	inactive	–	–
O=C(N/N=C/c1ccc([N+](=O)[O-])o1)c1cc([N+](=O)[O-])cc([N+](=O)[O-])c1O	–	inactive	inactive	10.6 µM (active)	inactive	inactive	11.9 µM (active)	inactive	inactive	–	inactive	inactive	–	10.6 µM (active)	10600 nM (active)	inactive	inactive	–	–
NP(N)(=O)NC(=O)c1ccc(F)cc1	inactive	inactive	inactive	inactive	inactive	inactive	inactive	inactive	inactive	inactive	inactive	inactive	–	–	inactive	inactive	–	inactive	inactive
CCOP(=O)(O)C(N)=O	inactive	inactive	inactive	inactive	inactive	inactive	inactive	inactive	inactive	inactive	–	inactive	inactive	inactive	–	–	–	–	–
Cc1nc2ccccc2c(=O)n1-c1ccccc1Cl	inactive	inactive	inactive	2.38 µM (active)	inactive	inactive	inactive	inactive	inactive	inactive	–	–	inactive	–	–	inactive	–	–	–
CCC1(C2=NCCN2)Cc2ccccc2O1 (stereo unspecified)	inactive	inactive	inactive	inactive	inactive	–	inactive	inactive	inactive	3.35 µM (active)	inactive	inactive	–	inactive	inactive	inactive	–	inactive	inactive
